Assay results reported in PubChem BioAssay AID2279 (Southern Research Specialized Biocontainment Screening …, 2010).
Entries with a potency or affinity are not part of this list. Active and inactive are the calls of the source. The rule behind the calls is not given here.

test: HIV-1 Env-mediated cell fusion inhibitors, dose response, CCR5-tropic Env (AID 2279); conditions: CCR5-tropic HIV-1 Env, reporter read-out; series mostly up to 50 µM; inhibition: at the top concentration

inhibition, inactive:
CCC(C)(C)C1CCc2c(sc(NC(=O)c3ccccc3C(=O)O)c2C#N)C1 (centres undefined) -10.8% [at 25 µM], CCOC(=O)c1sc(N2C(=O)C(O)=C(C(=O)c3ccco3)C2c2cccc([N+](=O)[O-])c2)nc1C (centres undefined) 17.9%, O=C(NC(=S)Nc1ccccc1C(=O)O)c1ccc(-c2ccc(Br)cc2)o1 31.8%, COc1cc(/C=C2\S/C(=N/S(=O)(=O)c3ccc(C)cc3)NC2=O)c([N+](=O)[O-])cc1OC -8.6%, CCc1ccc(S(=O)(=O)/N=C2\C=C(NS(=O)(=O)c3ccccc3)C(=O)c3ccccc32)cc1 -36.3%, Cc1ccccc1N=C1NC(=O)/C(=C/c2cccn2-c2cccc(C(=O)O)c2)S1 -7.38%, O=C(O)c1ccc(-c2ccc(/C=C3\NC(=O)N(Cc4ccc(Cl)cc4)C3=O)o2)cc1Cl -0.7%, COc1ccc(N=C2S/C(=C\c3ccc(OCC(=O)O)cc3)C(=O)N2CCc2c[nH]c3ccccc23)cc1 22.9%, O=C(NN1C(=O)/C(=C/c2ccc(O)c([N+](=O)[O-])c2)SC1=S)c1ccccc1Cl -9.47%, CS(=O)(=O)C1=NSC2=NC(=O)/C(=C\c3cccn3-c3ccc(Cl)cc3)C(=N)N21 -11.3%, CCOc1cc(/C=N/N=C2/NC(=O)C(CC(=O)O)S2)ccc1OCc1ccc(Cl)cc1 (centres undefined) 10.5%, Cc1cc(Cl)ccc1OC(C)C(=O)Nc1ccc(S(=O)(=O)Nc2cnc3ccccc3n2)cc1 (centres undefined) 22.9%, Cc1ccc(F)c(NC(=O)/C(C#N)=C(\O)c2ccc(C(C)(C)C)cc2)c1 25%, O=C(O)CN1C(=O)/C(=C\c2cccc(OCc3ccc(Cl)cc3)c2)SC1=S 28.8%, O=C(O)c1[nH]c2ccccc2c1C(c1cc(Br)ccc1O)c1c(C(=O)O)[nH]c2ccccc12 -15.4%, Cc1cc(N2C(=O)C(O)=C(C(=O)c3cc4ccccc4o3)C2c2ccc(Cl)cc2)no1 (centres undefined) 32.2%, Cc1ccc(S(=O)(=O)/N=C2/NC(=O)/C(=C/c3cc([N+](=O)[O-])ccc3O)S2)cc1 -12.6%, O=C(O)CCN1C(=O)/C(=C\c2cccc(OCC(=O)Nc3ccc(Cl)cc3)c2)SC1=S 1.86%, O=C(O)CN1C(=O)/C(=C\c2cc(Br)ccc2OCc2ccccc2F)SC1=S -3.94%, Cc1cccc(OCC(=O)Nc2ccc(C(=O)Nc3ccccc3C(=O)O)cc2)c1C 8.51%, O=C(O)c1cccc(N/N=C/c2cc(Br)cc(Br)c2O)c1 11.8% [at 25 µM], Cc1cccc(C)c1-n1cccc1/C=C1\SC(=S)N(c2cccc(C(=O)O)c2)C1=O 17.3%, CC(C)c1ccc(OCC(=O)Nc2cccc(C(=O)Nc3ccccc3C(=O)O)c2)cc1 -1.84%, O=C(Nc1ccc(C(=O)O)cc1)/C(=C\C=C\c1ccccc1)NC(=O)c1cccc(Br)c1 -5.24%, COc1cccc(NS(=O)(=O)c2ccc3c(c2)C2C=CCC2C(c2ccc(C(=O)O)cc2)N3)c1 (centres undefined) 11.7%, O=C(O)c1ccccc1NS(=O)(=O)c1ccc(NNC(=S)Nc2ccc(OC(F)F)cc2)c([N+](=O)[O-])c1 -5.05%, CCCOc1ccc(C2C(C(=O)c3cc4ccccc4o3)=C(O)C(=O)N2c2cc(C)on2)cc1 (centres undefined) 31.8%, Cc1ccc(-n2cccc2/C=C2/C(=N)N3C(=NC2=O)SN=C3S(C)(=O)=O)cc1Cl 0.44%, COc1ccc(OC)c(/C=C2\SC(=S)N(NS(=O)(=O)c3ccc(C)cc3)C2=O)c1 4.7%, O=c1[nH]c(=S)[nH]c2c1C(c1ccc(Br)cc1)c1c([nH]c(=S)[nH]c1=O)O2 21%, O=C(CCN1C(=O)/C(=C\c2ccccc2F)SC1=S)Nc1ccc(C(=O)O)c(O)c1 9.96%, CCc1nnc(NS(=O)(=O)c2ccc(N/C=C(\C=O)c3nc4cc(Cl)ccc4o3)cc2)s1 -1.49%, COc1cccc(-c2nc(SCC(=O)Nc3nc(-c4ccccc4)c(C)s3)[nH]c(=O)c2C#N)c1 -9.79%, Nc1c(S(=O)(=O)O)cc(NC(=O)c2ccccc2)c2c1C(=O)c1ccccc1C2=O -0.14%
